# Reference: the supplement of paper PMC12067093, “Discovery and optimisation of a covalent ligand for TRIM25 and its application to targeted protein ubiquitination” (Chemical Science, 2025)
# Targets with the largest changes are over-represented here; the source holds about 21,000 in all.
# Compound: Cc1cc(ccc1-c1ccccc1)C(=O)N1CCCN(CC1)C(=O)CCl [compound 10]
# Test: probe-labelled cysteine peptide fold change vs DMSO (competition) (log2 fold change); higher = less target engagement (more negative = stronger competition)
# Details: THP-1, incubation time: 4 h
# 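Note: competitive profiling in live THP-1 cells: cysteine peptides tagged with an iodoacetamide desthiobiotin (IA-DTB) probe, intensity after compound treatment relative to DMSO-treated cells.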
# Chain of UniProt Q5VZL5 (Q5VZL5 whole entry, looked up): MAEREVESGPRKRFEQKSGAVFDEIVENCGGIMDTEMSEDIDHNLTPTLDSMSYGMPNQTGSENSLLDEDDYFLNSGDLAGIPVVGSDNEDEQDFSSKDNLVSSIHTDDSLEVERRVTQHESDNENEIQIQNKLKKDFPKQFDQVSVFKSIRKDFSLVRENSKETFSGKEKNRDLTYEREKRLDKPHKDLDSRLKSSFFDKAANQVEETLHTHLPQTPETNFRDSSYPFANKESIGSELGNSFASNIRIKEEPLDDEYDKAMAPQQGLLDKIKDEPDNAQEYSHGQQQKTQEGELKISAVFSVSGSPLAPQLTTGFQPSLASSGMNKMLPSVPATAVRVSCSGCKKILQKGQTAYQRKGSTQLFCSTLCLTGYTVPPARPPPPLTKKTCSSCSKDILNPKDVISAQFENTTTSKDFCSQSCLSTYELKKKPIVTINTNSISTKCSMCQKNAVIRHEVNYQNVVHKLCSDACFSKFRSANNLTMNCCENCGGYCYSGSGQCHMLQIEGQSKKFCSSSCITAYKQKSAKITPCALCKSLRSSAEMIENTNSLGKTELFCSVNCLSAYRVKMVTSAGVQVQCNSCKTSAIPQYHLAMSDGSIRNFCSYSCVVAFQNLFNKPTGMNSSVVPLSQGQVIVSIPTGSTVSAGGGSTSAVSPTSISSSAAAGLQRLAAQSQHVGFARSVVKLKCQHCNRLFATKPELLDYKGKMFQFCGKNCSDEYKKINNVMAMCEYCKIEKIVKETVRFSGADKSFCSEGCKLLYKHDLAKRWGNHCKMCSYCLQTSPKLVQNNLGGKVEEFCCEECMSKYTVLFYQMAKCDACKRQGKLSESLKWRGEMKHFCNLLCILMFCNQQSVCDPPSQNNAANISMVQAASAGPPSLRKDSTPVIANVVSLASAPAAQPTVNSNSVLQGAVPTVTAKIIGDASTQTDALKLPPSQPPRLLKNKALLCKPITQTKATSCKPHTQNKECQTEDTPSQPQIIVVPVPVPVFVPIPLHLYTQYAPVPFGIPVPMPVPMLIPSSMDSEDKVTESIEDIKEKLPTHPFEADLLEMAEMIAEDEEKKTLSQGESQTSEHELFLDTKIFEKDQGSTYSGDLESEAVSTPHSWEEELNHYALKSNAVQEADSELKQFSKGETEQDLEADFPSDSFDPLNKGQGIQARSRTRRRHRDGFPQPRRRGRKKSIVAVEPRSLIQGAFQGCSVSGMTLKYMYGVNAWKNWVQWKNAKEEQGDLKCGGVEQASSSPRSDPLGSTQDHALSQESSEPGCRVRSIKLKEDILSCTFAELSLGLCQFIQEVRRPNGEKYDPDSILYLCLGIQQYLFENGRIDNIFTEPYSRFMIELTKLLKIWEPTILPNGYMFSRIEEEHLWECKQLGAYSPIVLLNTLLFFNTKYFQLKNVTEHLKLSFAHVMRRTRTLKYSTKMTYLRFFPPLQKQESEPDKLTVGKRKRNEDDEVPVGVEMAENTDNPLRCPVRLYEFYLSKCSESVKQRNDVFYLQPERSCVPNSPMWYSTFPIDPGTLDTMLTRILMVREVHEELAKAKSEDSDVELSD
# Chain of UniProt Q9C0E2 (Q9C0E2 whole entry, looked up): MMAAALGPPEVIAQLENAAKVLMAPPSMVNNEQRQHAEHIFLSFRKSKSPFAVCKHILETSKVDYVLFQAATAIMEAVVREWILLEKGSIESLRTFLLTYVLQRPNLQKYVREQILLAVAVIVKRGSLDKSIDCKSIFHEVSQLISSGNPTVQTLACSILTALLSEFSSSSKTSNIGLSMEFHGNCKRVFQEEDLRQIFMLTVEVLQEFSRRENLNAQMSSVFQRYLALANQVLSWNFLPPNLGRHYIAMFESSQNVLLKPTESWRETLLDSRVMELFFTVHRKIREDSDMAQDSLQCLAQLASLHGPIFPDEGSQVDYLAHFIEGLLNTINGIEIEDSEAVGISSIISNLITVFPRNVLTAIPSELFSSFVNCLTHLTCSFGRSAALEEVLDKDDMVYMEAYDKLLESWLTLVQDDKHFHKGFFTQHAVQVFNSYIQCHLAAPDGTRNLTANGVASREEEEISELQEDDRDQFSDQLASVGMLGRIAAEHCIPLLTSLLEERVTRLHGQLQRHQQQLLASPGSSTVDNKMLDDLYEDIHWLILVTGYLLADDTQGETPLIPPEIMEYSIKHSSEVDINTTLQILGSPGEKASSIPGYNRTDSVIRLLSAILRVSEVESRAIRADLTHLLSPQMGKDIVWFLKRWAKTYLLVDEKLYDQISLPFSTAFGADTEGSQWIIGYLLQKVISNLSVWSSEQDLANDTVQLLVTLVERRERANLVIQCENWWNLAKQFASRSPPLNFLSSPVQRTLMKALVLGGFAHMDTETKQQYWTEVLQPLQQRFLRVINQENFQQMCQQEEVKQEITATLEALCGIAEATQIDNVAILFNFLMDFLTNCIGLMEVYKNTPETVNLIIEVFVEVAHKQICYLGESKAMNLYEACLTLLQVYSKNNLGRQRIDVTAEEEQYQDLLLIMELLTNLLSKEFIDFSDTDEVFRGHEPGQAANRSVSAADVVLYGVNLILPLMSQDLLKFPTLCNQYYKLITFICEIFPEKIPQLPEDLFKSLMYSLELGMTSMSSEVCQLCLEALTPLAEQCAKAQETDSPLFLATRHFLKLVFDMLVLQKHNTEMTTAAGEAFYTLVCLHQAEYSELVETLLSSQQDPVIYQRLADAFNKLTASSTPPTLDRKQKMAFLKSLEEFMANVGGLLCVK
# Chain of UniProt Q14966 (Q14966 whole entry, looked up): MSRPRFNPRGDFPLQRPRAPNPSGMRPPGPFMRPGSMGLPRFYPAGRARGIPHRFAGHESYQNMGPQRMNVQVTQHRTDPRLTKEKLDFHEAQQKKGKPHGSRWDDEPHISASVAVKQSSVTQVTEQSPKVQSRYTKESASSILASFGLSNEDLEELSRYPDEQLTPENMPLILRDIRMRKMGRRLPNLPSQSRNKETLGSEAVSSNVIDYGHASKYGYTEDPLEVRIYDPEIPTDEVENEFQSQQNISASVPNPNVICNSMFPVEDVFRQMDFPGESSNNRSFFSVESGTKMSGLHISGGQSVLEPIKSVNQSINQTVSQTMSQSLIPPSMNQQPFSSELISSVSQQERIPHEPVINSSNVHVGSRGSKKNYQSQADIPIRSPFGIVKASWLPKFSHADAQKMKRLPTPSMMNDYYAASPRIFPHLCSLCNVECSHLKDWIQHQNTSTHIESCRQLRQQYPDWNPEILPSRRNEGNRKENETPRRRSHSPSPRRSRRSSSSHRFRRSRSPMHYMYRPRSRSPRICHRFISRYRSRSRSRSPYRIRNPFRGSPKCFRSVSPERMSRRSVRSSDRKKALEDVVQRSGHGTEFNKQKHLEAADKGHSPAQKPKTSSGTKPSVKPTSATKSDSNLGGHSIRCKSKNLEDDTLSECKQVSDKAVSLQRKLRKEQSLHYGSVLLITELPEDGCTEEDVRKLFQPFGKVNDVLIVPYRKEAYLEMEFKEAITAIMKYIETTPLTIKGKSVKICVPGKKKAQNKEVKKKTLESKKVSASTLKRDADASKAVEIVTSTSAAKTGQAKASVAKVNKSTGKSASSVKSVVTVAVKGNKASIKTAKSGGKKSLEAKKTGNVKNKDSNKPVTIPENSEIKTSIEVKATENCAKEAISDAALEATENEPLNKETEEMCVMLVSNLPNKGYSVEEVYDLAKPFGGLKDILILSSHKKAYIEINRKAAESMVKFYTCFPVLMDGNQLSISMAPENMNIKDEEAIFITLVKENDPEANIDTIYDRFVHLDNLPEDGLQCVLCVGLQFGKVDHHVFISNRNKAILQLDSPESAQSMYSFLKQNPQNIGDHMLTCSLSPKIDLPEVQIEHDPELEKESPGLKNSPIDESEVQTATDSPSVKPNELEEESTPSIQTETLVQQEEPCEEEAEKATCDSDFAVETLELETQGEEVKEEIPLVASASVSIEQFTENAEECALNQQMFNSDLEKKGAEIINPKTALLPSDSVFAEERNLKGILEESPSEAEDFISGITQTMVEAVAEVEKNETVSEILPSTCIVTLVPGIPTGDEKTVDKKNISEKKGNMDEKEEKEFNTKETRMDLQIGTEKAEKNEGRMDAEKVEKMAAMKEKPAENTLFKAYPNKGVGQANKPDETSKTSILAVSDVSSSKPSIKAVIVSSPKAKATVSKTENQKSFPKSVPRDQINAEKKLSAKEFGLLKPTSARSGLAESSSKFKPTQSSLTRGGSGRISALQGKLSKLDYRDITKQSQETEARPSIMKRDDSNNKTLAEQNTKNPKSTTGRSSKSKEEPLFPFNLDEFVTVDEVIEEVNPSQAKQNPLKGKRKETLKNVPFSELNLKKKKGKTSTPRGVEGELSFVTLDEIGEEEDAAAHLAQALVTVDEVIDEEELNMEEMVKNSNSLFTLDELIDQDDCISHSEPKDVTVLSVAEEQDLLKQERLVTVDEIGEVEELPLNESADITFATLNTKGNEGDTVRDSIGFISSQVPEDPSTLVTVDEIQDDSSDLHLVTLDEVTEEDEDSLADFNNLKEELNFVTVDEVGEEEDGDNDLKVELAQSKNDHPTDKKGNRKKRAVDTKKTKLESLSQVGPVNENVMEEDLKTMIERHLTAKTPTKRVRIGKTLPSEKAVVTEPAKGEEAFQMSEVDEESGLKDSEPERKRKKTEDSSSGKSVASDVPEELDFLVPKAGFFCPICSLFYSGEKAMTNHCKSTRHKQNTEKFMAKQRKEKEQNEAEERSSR
# Chain of UniProt Q8NBI6 (Q8NBI6 whole entry, looked up): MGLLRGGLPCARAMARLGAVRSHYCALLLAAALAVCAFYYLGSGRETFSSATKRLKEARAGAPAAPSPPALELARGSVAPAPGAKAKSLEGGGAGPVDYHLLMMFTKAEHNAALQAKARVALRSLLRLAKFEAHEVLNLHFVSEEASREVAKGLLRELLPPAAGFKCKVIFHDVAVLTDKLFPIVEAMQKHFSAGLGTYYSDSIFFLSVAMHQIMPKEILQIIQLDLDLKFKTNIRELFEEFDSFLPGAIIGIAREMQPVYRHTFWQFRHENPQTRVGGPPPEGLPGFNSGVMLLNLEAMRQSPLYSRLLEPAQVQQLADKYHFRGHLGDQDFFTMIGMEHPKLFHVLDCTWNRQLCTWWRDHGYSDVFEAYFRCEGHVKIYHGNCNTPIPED
Target,probe-labelled cysteine peptide fold change (10 µM),probe-labelled cysteine peptide fold change (50 µM)
ZNF562_Q6V9R5_17_EPICPFEEK<|>ZNF561_Q8N587_17_EPICPFEEK (UniProt Q8N587+Q6V9R5),-0.186,-1.08
XXYLT1_Q8NBI6_386_IYHGNCNTPIPED (UniProt Q8NBI6),-0.00561,-0.0309
ZC3HAV1_Q7Z2W4_7_ADPEVCCFITK (UniProt Q7Z2W4),0.158,0.175
ZNF76_P36508_342_HHVVHTHCK (UniProt P36508),-0.115,-0.0476
ZNF483_Q8TF39_392_IHLGDRSQKCSK (UniProt Q8TF39),-0.0771,-0.64
XPO4_Q9C0E2_492_IAAEHCIPLLTSLLEER (UniProt Q9C0E2),0.012,0.2
WDFY4_Q6ZS81_2226_TEDFVSCIENYR (UniProt Q6ZS81),-0.17,-0.159
ZNF638_Q14966_688_EQSLHYGSVLLITELPEDGCTEEDVR (UniProt Q14966),0.0192,0.11
ZC3HAV1_Q7Z2W4_168_QQICNQQPPCSR (UniProt Q7Z2W4),0.0782,-0.158
ZNF579_Q8NAF0_77_LSHSGLRPHACPLCPK (UniProt Q8NAF0),0.112,-0.0195
WDR3_Q9UNX4_183_WWDLDTQHCFK (UniProt Q9UNX4),0.0656,0.271
YEATS2_Q9ULM3_565_QEDSLFASMPPLCPIGSHPK (UniProt Q9ULM3),-0.301,-0.418
ZMYM4_Q5VZL5_1499_SCVPNSPMWYSTFPIDPGTLDTMLTR (UniProt Q5VZL5),-0.668,-0.33
